An excerpt weighted towards active compounds, which were near 2.4% of everything screened.
D2 ag-1: Beta-Arrestin HTS for Positive Allosteric Modulators of the Human D2 Dopamine Receptor: Agonists; D(2) dopamine receptor (Homo sapiens), P14416; activation, % (test concentration not listed); AID 624465, 2012; 360,000 tested, 0.084% active; DiscoveRx PathHunter D2 beta-arrestin, luminescence, 90 min; 100% = 57 uM dopamine signal; in the data active = activation above about 40%
Target sequence (P14416 whole entry, looked up): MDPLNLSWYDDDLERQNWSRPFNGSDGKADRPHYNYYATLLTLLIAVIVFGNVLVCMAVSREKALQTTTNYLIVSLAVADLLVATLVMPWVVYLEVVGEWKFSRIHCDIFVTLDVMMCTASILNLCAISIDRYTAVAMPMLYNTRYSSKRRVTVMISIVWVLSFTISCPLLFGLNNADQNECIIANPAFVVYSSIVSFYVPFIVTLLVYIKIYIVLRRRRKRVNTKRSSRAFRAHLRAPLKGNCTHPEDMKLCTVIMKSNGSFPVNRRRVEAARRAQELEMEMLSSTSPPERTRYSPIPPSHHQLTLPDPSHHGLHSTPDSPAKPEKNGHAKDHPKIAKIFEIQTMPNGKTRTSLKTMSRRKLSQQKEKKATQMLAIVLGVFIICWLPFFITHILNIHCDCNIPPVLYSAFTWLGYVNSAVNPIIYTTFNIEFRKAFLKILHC
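Agonist mode: compounds alone added to overnight-plated D2 PathHunter cells for 90 min at 37 C, with 57 uM final dopamine (EC100) defining full response. Beta-arrestin recruitment detected by chemiluminescent reagent, read after 1 h at ambient temperature.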
D2 antagonist: HTS Assay for Allosteric Antagonists of the Human D2 Dopamine Receptor: Primary Screen for Antagonists; D(2) dopamine receptor (Homo sapiens), P14416; 340,000 tested, 2% active; inhibition, % at 10 µM; HEK293 TREx D2 cells, calcium flux, dopamine EC80; in the data active = inhibition above about 30%; inactive = below that, where a call was filed; note: 0% is about no effect
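Compounds are added to dye-loaded, induced HEK293 T-REx cells coupled to calcium release via D2; after a 3 min kinetic read an EC80 dopamine stimulus is given and fluorescence is recorded for 3 more min.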
D2 ag-2: HTS Assay for Allosteric Agonists of the Human D2 Dopamine Receptor: Primary Screen for Agonists; D(2) dopamine receptor (Homo sapiens), P14416; HEK293 T-REx D2 cells, calcium flux agonist mode; activation, % at 2 µM; 340,000 tested, 0.53% active;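 active = activation over 3 SD above normal in the single-dose calcium agonist read, cut at about 30% in these data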; note: 0% is about no effect
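In this primary screen, compounds producing a positive calcium signal within 180 s of addition to tetracycline-induced, force-coupled HEK293 Trex D2 cells are flagged; cells are dye-loaded with a no-wash calcium kit beforehand.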
D2 PAM-1: Beta-Arrestin HTS for Positive Allosteric Modulators of the Human D2 Dopamine Receptor: Potentiators. D(2) dopamine receptor (Homo sapiens), P14416. DiscoveRx D2 beta-arrestin cells, luminescence, 90 min; 100% = 57 uM dopamine signal. potentiation, % (test concentration not listed). 360,000 tested, 0.23% active; in the data active = potentiation above about 50%
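PathHunter D2 cells, attached overnight at 37 deg C, received compound in DMSO plus dopamine at EC20 (50 nM final) for 90 min at 37 deg C. Beta-arrestin recruitment was read as luminescence after 1 h with detection reagent at ambient temperature.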
D2 PAM-2: HTS Assay for Positive Allosteric Modulators of the Human D2 Dopamine Receptor: Primary Screen for Potentiators. D(2) dopamine receptor (Homo sapiens), P14416. HEK293 T-REx D2, calcium flux, EC20 dopamine potentiation. potentiation, % at 10 µM. 340,000 tested, 0.34% active;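 active = potentiation over 3 SD above the plate norm, cut at about 30% in these data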; note: 0% is about no effect
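Cells plated with tetracycline inducer and held overnight at 30 C; calcium dye loaded 30–90 min at room temperature; baseline taken, compound added and read 180 s; EC20 dopamine then added and read 180 s.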
Active calls of the source: *; ? = inconclusive; . = not tested or not shown.

SMILES	D2 ag-1	D2 antagonist	D2 ag-2	D2 PAM-1	D2 PAM-2
CC(C)N(Cc1ccccc1)C(=O)COC(=O)C1CCN(c2ccc(C(F)(F)F)cn2)CC1	-5	3	1	-6	-11
O=C(Nc1nc2n(n1)C(c1ccc(Cl)cc1)CC(c1ccc(Cl)cc1)N2)c1ccco1 (stereo unspecified)	-3	32*	0	-15	-10
COc1cccc(C(O)c2ncc(-c3cccc4ccccc34)[nH]2)c1 (stereo unspecified)	-2	.	.	-6	.
COc1ccccc1N1CCN(c2ccc(=O)n(CC(=O)Nc3cc(F)ccc3C)n2)CC1	.	.	-1	.	-2
CC(=O)c1c(-c2ccccc2)c2cc(Cl)ccc2[nH]c1=O	-1	75*	-1	-46	2
Cc1ccc(OCC(=O)Nc2ccc(O)c(-c3nc4ccccc4o3)c2)cc1	1	0	1	-11	32*
COc1ccccc1N1CCN(CC(=O)Nc2ccc(Cl)c(C(F)(F)F)c2)CC1	3	81*	1	-19	-30
O=C1c2ccccc2-c2onc3ccc(NCCCn4ccnc4)c1c23	9	28	49*	67*	-10
Cc1cccc(NC(=O)[C@@H]2CCCN2C2=NS(=O)(=O)c3ccccc32)c1C	2	-7	0	-4	6
O=C1CSC(=Nc2cccc([N+](=O)[O-])c2)N1	-6	43*	1	-11	-6
Cc1cccc(NC(=O)c2ccc3snnc3c2)c1C	.	.	0	.	-2
C=CCOc1ccc(CN(C)CC(=O)Nc2ccc3c(c2)CCC3)cc1	3	-23	1	-6	-3
COc1ccc(NC(=O)Cn2c(=O)n(CCc3ccccc3)c(=O)c3ccccc32)cc1	.	.	0	.	-5
CN1CCN(c2ccc(NC(=O)c3ccc(Br)o3)cc2)CC1	-1	9	1	0	-4
COc1cccc(NC(=O)CCC(=O)Nc2cc(OC)c(NC(=O)c3cccs3)cc2OC)c1	3	.	.	7	.
CCOC(=O)CN(C(=O)CSc1nnc2c(n1)[nH]c1ccc(OC)cc12)c1ccc(F)cc1	0	80*	1	-27	-27
CCc1cccc(NC(=O)c2ccc3c(c2)N(Cc2cccc(Cl)c2)C(=O)c2ccccc2S3=O)c1 (stereo unspecified)	.	.	0	.	0
Cc1cccc(NC(=O)c2nc[nH]c2C(=O)N2CCC(C)CC2)c1	0	39*	-1	-27	-25
Cc1ccc([N+](=O)[O-])c(OCCCN2CCCCCC2)c1	-4	71*	0	-18	-27
COc1cc(OC)cc(N2CCN(S(=O)(=O)c3ccc(-n4cnnn4)cc3)CC2)c1	-5	46*	0	-1	19
Cc1ccc(/C=N/Nc2nncc(-c3ccccc3)n2)o1	-4	51*	0	-3	-10
Cc1nn(C)c(C)c1CCC(=O)N1CCCC(Nc2ccc(C(C)C)cc2)C1 (stereo unspecified)	-1	-24	0	-7	36*
On1c(-c2ccccc2Cl)nc2ccccc21	-4	8	3	0	11
Cc1cc(Br)ccc1OCCOCCN1CCCC1	-1	43*	0	-86	-15
CCC1(c2ccc(Cl)cc2)NC(=O)N(CC(=O)NCc2ccc(F)cc2)C1=O (stereo unspecified)	2	-15	0	-5	3
SMILES	D2 ag-1	D2 antagonist	D2 ag-2	D2 PAM-1	D2 PAM-2
COc1cc(Cl)c(CN2CCCC(CO)(Cc3ccccc3F)C2)cc1OC (stereo unspecified)	3	1	1	-13	1
CCOC(=O)c1c(C)c(-c2ccccc2)n(CC(=O)NC2CCCCC2)c1C	.	.	0	.	0
CC(=O)N1c2ccc(S(=O)(=O)N(C)CC(=O)N3CCCC3)cc2CC1C (stereo unspecified)	-2	-23	0	-7	42*
Clc1ccc(OCCNCCc2ccccc2)cc1	0	54*	3	-6	-22
N/C(=N\OS(=O)(=O)c1ccc(Br)cc1)c1ccncc1	?	-3	0	95*	-7
CCOc1cc(C#N)c(NC(=O)c2ccc(OC)c(S(=O)(=O)N3CCCCC3)c2)cc1OCC	.	.	-1	.	6
CC1(C)CC(=O)c2sc(NC(=O)C(C)(C)C)nc2C1	-1	-9	0	0	21
COc1ccccc1N1CCN(CC(=O)N2N=CCC2c2ccccc2)CC1 (stereo unspecified)	-10	42*	0	-22	-18
CCOc1ccc(N=C2NC(=O)S/C2=C\c2ccc(Cl)cc2)cc1	-4	-5	0	-34	-11
COc1cccc(NC(=O)C2CCCN2C(=O)Nc2ccccc2)c1 (stereo unspecified)	-5	33*	-1	-14	4
O=C(CSc1nnc(-c2cccnc2)n1Cc1ccccc1)NCc1ccccc1	-1	35*	0	-10	-5
Cc1ccc(NC(=O)C2OCCc3ccccc32)cc1C (stereo unspecified)	-4	42*	-2	-7	12
CC(C)c1cnc2c(c1SCC(=O)c1ccc(Cl)cc1)c(=O)n(C)c(=O)n2C	.	.	0	.	12
Cc1ccc(N=Nc2c(=O)[nH]n3c(=O)cc(C)[nH]c23)cc1	-8	14	1	-20	38*
COC(=O)c1cc2sc(Cl)cc2n1CC(=O)Nc1cc(C)cc(C)c1	.	.	0	.	-8
O=C(NC1CCN(Cc2ccccc2)CC1)c1ccc2c(c1)OCCCO2	-4	30*	1	-30	-23
CNC(=O)C1CCC(Cn2c(=O)c3sccc3n(Cc3cc(C)ccc3C)c2=O)CC1 (stereo unspecified)	.	.	2	.	-5
CC(NC(=O)C(=O)NCCN1CCN(C(=O)c2ccccc2Br)CC1)c1ccccc1 (stereo unspecified)	0	-6	-1	-4	-1
COc1cc(C(=O)NCc2ccc(OCCN(C)C)cc2)cc(OC)c1OC	-4	72*	0	-38	-21
CC(NC(=O)c1ccco1)C(=O)N1CCN(C(c2ccccc2)c2ccccc2)CC1 (stereo unspecified)	-3	5	-1	57*	3
CC(C(=O)N1CCc2ccccc21)N(C)CC(=O)Nc1cccc(F)c1 (stereo unspecified)	-2	39*	5	-34	-22
CCn1c(SCC(=O)Nc2c(C)cccc2C)nnc1-c1nonc1NC(C)=O	.	.	-2	.	-1
CC1(C(=O)OCC(=O)Nc2cc(S(=O)(=O)N3CCOCC3)ccc2Cl)CC1(Cl)Cl (stereo unspecified)	0	.	.	16	.
Oc1ccc2ccccc2c1C=Nc1ccccc1-c1nc2ccccc2[nH]1	15	41*	0	53*	0

Screens deposited in PubChem by National Center for Advancing Translational Sciences (NCATS).
